Laboratory results reported in publication PMC11062922 (Nature Chemical Biology, 2023).
Where two headings read alike, the source gives them in different places.

Columns and labels:
Parameters in all cases: species or system human, MV4-11 + K-562 + COLO205 + SK-N-BE2 + OVCAR-8
CDKL5 = conditions: read-out: apparent Kd; compound concentrations: 100 nM and 1000 nM (sheet 'Samples'), CATDS: 0.49229073825052599; n = 1
TESK1 = conditions: read-out: apparent Kd; compound concentrations: 100 nM and 1000 nM (sheet 'Samples'), CATDS: 0.50795455679108803; n = 1
CLK1 = conditions: read-out: apparent Kd; compound concentrations: 100 nM and 1000 nM (sheet 'Samples'), CATDS: 4.8485832065687497E-2; n = 1
CLK4 = conditions: read-out: apparent Kd; compound concentrations: 100 nM and 1000 nM (sheet 'Samples'), CATDS: 5.2281896734728002E-2; n = 1
CSNK1D = conditions: read-out: apparent Kd, n = 1
CSNK1E = conditions: read-out: apparent Kd, n = 1
EIF2AK1 = conditions: read-out: apparent Kd; compound concentrations: 100 nM and 1000 nM (sheet 'Samples'), CATDS: 4.8293070245640599E-2; n = 1
FER = conditions: read-out: apparent Kd; compound concentrations: 100 nM and 1000 nM (sheet 'Samples'), CATDS: 4.7949039435888803E-2; n = 1
GAK = conditions: read-out: apparent Kd; compound concentrations: 100 nM and 1000 nM (sheet 'Samples'), CATDS: 0.152402490696291; n = 1
IGF1R = conditions: read-out: apparent Kd; compound concentrations: 100 nM and 1000 nM (sheet 'Samples'), CATDS: 5.4863623433827502E-2; n = 1
INSR = conditions: read-out: apparent Kd; compound concentrations: 100 nM and 1000 nM (sheet 'Samples'), CATDS: 6.5997959622395005E-2; n = 1
MAPK10 = conditions: read-out: apparent Kd; compound concentrations: 100 nM and 1000 nM (sheet 'Samples'), CATDS: 0.16896566157677501; n = 1
MAPK8 = conditions: read-out: apparent Kd; compound concentrations: 100 nM and 1000 nM (sheet 'Samples'), CATDS: 0.131985587437009; n = 1
MAPK9 = conditions: read-out: apparent Kd; compound concentrations: 100 nM and 1000 nM (sheet 'Samples'), CATDS: 0.113022620554471; n = 1
PTK2B = conditions: read-out: apparent Kd; compound concentrations: 100 nM and 1000 nM (sheet 'Samples'), CATDS: 8.3393690442652907E-2; n = 1
TNK1 = conditions: read-out: apparent Kd; compound concentrations: 100 nM and 1000 nM (sheet 'Samples'), CATDS: 0.131122015547642; n = 1
TTK = conditions: read-out: apparent Kd; compound concentrations: 100 nM and 1000 nM (sheet 'Samples'), CATDS: 6.1430797612991001E-2; n = 1
CIT = conditions: read-out: apparent Kd; compound concentrations:100 nM and 1000 nM (sheet 'Samples'); n = 1
CSNK1A1 = conditions: read-out: apparent Kd; compound concentrations:100 nM and 1000 nM (sheet 'Samples'); n = 1
DDR1 = conditions: read-out: apparent Kd; compound concentrations:100 nM and 1000 nM (sheet 'Samples'); n = 1
MAPK11 = conditions: read-out: apparent Kd; compound concentrations:100 nM and 1000 nM (sheet 'Samples'); n = 1
MAPKAPK2 = conditions: read-out: apparent Kd; compound concentrations:100 nM and 1000 nM (sheet 'Samples'); n = 1
NLK = conditions: read-out: apparent Kd; compound concentrations:100 nM and 1000 nM (sheet 'Samples'); n = 1
PRKCA = conditions: read-out: apparent Kd, n = 1
PRKD2 = conditions: read-out: apparent Kd; compound concentrations:100 nM and 1000 nM (sheet 'Samples'); n = 1
PRKD3 = conditions: read-out: apparent Kd; compound concentrations:100 nM and 1000 nM (sheet 'Samples'); n = 1
RIPK2 = conditions: read-out: apparent Kd; compound concentrations:100 nM and 1000 nM (sheet 'Samples'); n = 1
SIK3 = conditions: read-out: apparent Kd; compound concentrations:100 nM and 1000 nM (sheet 'Samples'); n = 1
TNIK = conditions: read-out: apparent Kd; compound concentrations:100 nM and 1000 nM (sheet 'Samples'); n = 1
CDK9 = conditions: read-out: apparent Kd; compound concentrations:100 nM and 1000 nM (sheet 'Samples'); n = 1
NEK3 = conditions: read-out: apparent Kd; compound concentrations:100 nM and 1000 nM (sheet 'Samples'); n = 1
CDK7 = conditions: read-out: apparent Kd; compound concentrations:100 nM and 1000 nM (sheet 'Samples'); n = 1
ERCC2 = conditions: read-out: apparent Kd; compound concentrations:100 nM and 1000 nM (sheet 'Samples'); n = 1
GSK3A = conditions: read-out: apparent Kd; compound concentrations:100 nM and 1000 nM (sheet 'Samples'); n = 1
GSK3B = conditions: read-out: apparent Kd; compound concentrations:100 nM and 1000 nM (sheet 'Samples'); n = 1
PAK6 = conditions: read-out: apparent Kd; compound concentrations:100 nM and 1000 nM (sheet 'Samples'); n = 1
PKN1 = conditions: read-out: apparent Kd; compound concentrations:100 nM and 1000 nM (sheet 'Samples'); n = 1
PRKCB = conditions: read-out: apparent Kd; compound concentrations:100 nM and 1000 nM (sheet 'Samples'); n = 1
PRKCD = conditions: read-out: apparent Kd; compound concentrations:100 nM and 1000 nM (sheet 'Samples'); n = 1
PRKCQ = conditions: read-out: apparent Kd; compound concentrations:100 nM and 1000 nM (sheet 'Samples'); n = 1
RPS6KA6 = conditions: read-out: apparent Kd; compound concentrations:100 nM and 1000 nM (sheet 'Samples'); n = 1
[1] = compound concentrations:100 nM and 1000 nM (sheet 'Samples')

CCn1c(-c2c(N)noc2C)nc2cnccc21 [SB-737856]
potency estimated from few doses (CDKL5): 1930 nM | potency estimated from few doses (TESK1): 1820 nM

CCCN1CCC(c2ccc(Nc3nc(Nc4cc(F)ccc4C(N)=O)c4cc[nH]c4n3)c(OC)c2)CC1 [GSK1326255A]
potency estimated from few doses (CLK1): 1210 nM | potency estimated from few doses (CLK4): 912 nM | potency estimated from few doses (CSNK1D; compound concentrations: 100 nM and 1000 nM (sheet 'Samples'), CATDS: 4.52776824202724E-2): 1610 nM | potency estimated from few doses (CSNK1E; compound concentrations: 100 nM and 1000 nM (sheet 'Samples'), CATDS: 4.2697744465197598E-2): 2150 nM | potency estimated from few doses (EIF2AK1): 1230 nM | potency estimated from few doses (FER): 1260 nM | potency estimated from few doses (GAK): 82.5 nM | potency estimated from few doses (IGF1R): 775 nM | potency estimated from few doses (INSR): 449 nM | potency estimated from few doses (MAPK10): 70.3 nM | potency estimated from few doses (MAPK8): 104 nM | potency estimated from few doses (MAPK9): 137 nM | potency estimated from few doses (PTK2B): 253 nM | potency estimated from few doses (TNK1): 106 nM | potency estimated from few doses (TTK): 548 nM

Cl.Nc1nccc(-c2c(-c3ccc(F)cc3)ncn2C2CCNCC2)n1 [SB-220025-A]
potency estimated from few doses (CIT): 815 nM | potency estimated from few doses (CSNK1A1): 19.8 nM | potency estimated from few doses (CSNK1D; [1]): 1.63 nM | potency estimated from few doses (CSNK1E; [1]): 2.51 nM | potency estimated from few doses (DDR1): 1350 nM | potency estimated from few doses (MAPK11): 689 nM | potency estimated from few doses (MAPKAPK2): 3.23 nM | potency estimated from few doses (NLK): 324 nM | potency estimated from few doses (PRKCA; [1]): 2370 nM | potency estimated from few doses (PRKD2): 956 nM | potency estimated from few doses (PRKD3): 1420 nM | potency estimated from few doses (RIPK2): 68.3 nM | potency estimated from few doses (SIK3): 1140 nM | potency estimated from few doses (TNIK): 1610 nM

Nc1n[nH]c2cnc(-c3ccccc3)cc12 [SB-642124-AAA]
potency estimated from few doses (CDK9): 1400 nM | potency estimated from few doses (NEK3): 1820 nM

CN(C)C[C@H]1CCn2c(c(C3=C(c4cn(C)c5ccccc45)C(=O)NC3=O)c3ccccc32)C1 [RO0320432-000]
potency estimated from few doses (CDK7): 1010 nM | potency estimated from few doses (ERCC2): 821 nM | potency estimated from few doses (GSK3A): 530 nM | potency estimated from few doses (GSK3B): 299 nM | potency estimated from few doses (PAK6): 1540 nM | potency estimated from few doses (PKN1): 1400 nM | potency estimated from few doses (PRKCA; compound concentrations: 100 nM and 1000 nM (sheet 'Samples'), CATDS: 0.33942301458254898): 18.6 nM | potency estimated from few doses (PRKCB): 66.4 nM | potency estimated from few doses (PRKCD): 27.1 nM | potency estimated from few doses (PRKCQ): 122 nM | potency estimated from few doses (RPS6KA6): 311 nM
